From PubChem BioAssay (NCATS)
“And” between values parts separate entries of the source, which are not always exact repeats. Equal entries are not always repeated. Results filed as inconclusive are left out. Unmarked numbers belong to inactive results. The source made the active and inactive calls. The call rests on the fitted dose curve; in most records, active means well fitted cell-killing curve with a large enough effect; inconclusive means small, poorly fitted or top-dose-only effect; inactive means flat fitted curve, though single readings scatter.

Test: Cellular viability qHTS for adrenocortical cancer (ACC) cell line SW-13 (AID 1963989); further: nearly all actives have a fitted effect of over 65% in size;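 on activity (max response): cells grown in serum-free medium with ITS supplement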
Conditions: SW-13 ACC cells viability, CellTiter-Glo, 48 h; activity (max response): hits give low values
Source text: PI: Naris Nilubol, MD Surgical Oncology Program, National Cancer Institute (NCI) National Institute of Health (NIH), Bethesda, Maryland Adrenocortical cancer (ACC) is a rare malignancy with poor survival outcomes and few treatment options. Currently, mitotane is the only FDA-approved therapy for ACC. Although adjuvant radiation therapy is rarely utilized, it has the potential to improve survival in select cases. Through a quantitative high-throughput drug screen (qHTS), we identified auranofin (AF), a thioredoxin reductase (TXNRD) inhibitor, as a promising candidate drug. This study aims to evaluate whether AF can enhance the efficacy of radiation therapy in the treatment of ACC. Two human ACC cell lines, SW-13 and NCI-H295R, were screened using the National Center for Advancing Translational Sciences (NCATS) Pharmaceutical Collection (NPC) and the Mechanism Interrogation PlatE (MIPE) library (~4,991 compounds). CellTiter-Glo (Cat # G7570, Promega, Madison, WI) was utilized to measure cell viability. Described herein are the results of the corresponding viability assay.
PROTOCOL TABLE (as described by Inglese J, Shamu CE and Guy RK. 2007) SEQUENCE No. (e.g., 1, 2, 3, etc.); […] (e.g., Cells, Incubation, Reagent, etc.); VALUE; DESCRIPTION. 1; Cells; 5 uL; white, solid-bottom, 1536-well tissue-culture treated plates. 2; Time; overnight culture at 37C with 5% CO2. 3; Compounds and control; 23 nL; Kalypsis pin tool (Wako USA) equipped with a 1536-well pin head to transfer to the assay plates. 4; Time; 48 hours; 37C with 5% CO2. 5; Reagent; 4 uL; CellTiter-Glo luminescent substrate mix. 6; Time; 20 min at room temperature. 7; Detection; Luminescence; ViewLux plate reader NOTES (numbers refer to Sequence numbers above) 1. SW13 cells were harvested from a T175 flask and resuspended in ITS-supplemented DMEM serum-free medium at a concentration of 300 000 cells/mL. Then 5 uL of resuspended cells were dispensed into each well of white, solid-bottom, 1536-well tissue-culture-treated plates using a multidrop combi dispenser. The plates were covered with stainless steel gasket lids. 2-3. The plates were cultured overnight at 37C with 5% CO2. Twenty-three nL of compounds (eight selected concentrations from the NPC / MIPE) or positive control (10 mM stock of bortezomib) in DMSO was transferred to each well of the assay plate using a pin tool (Kalypsys, San Diego, CA, USA). The final concentration of the compounds in the 5 uL assay volume ranged from 0.5 nM to 46 uM. 4-6. After 48 hours of incubation at 37C and 5% CO2, 4 uL of CellTilter-Glo luminescent substrate mix (Promega, Madison, WI, USA) was added to each well. Then the plates were incubated for 20 minutes at room temperature. 7. After incubation, luminescence was measured using a ViewLux plate reader (PerkinElmer, Waltham, MA, USA) with a clear filter was used to measure the number of metabolically competent cells. To determine compound activity in the qHTS assay, the titration-response data for each sample was plotted and modeled by a four-parameter logistic fit yielding IC50 and efficacy (maximal response) values. […] REFERENCES: Inglese J, Shamu CE and Guy RK, Reporting data from high throughput screening of small molecule libraries, Nature Chemical Biology, 2007, 3(8): 438-441. doi.org/10.1038/nchembio0807-438.
On the % scale 0 is the no-effect control and ±100 the full control effect.

| Structure (SMILES) | activity (max response) | Potency |
| --- | --- | --- |
| CC1(C)OC(=O)NC1=O | 15.1% |  |
| Cc1cccc(C(=O)O)c1O | 14.1% |  |
| Nc1ncnc2c1c(-c1cccc(OCc3ccccc3)c1)cn2C1CC(CN2CCC2)C1 (stereo not given) | 12.1% |  |
| O=c1[nH]c(=O)n([C@H]2C[C@H](O)[C@@H](CO)O2)cc1I | -5.04% and -11.6% |  |
| CCN(CC)CC1CCCCN1CC(=O)N1c2ccccc2C(=O)Nc2cccnc21 (stereo not given) | -3.91% |  |
| CC(C)(C)C(=O)OCOC(=O)[C@@H]1N2C(=O)[C@@H](NC(=O)[C@H](N)c3ccccc3)[C@H]2SC1(C)C | 8.43% |  |
| Cc1c(NC(=O)OC[C@@H]2COCCN2)cn2ncnc(Nc3ccc4c(cnn4Cc4cccc(F)c4)c3)c12 |  | 15.8 µM (active) |
| O=C(c1ccccc1)C(O)c1ccccc1 (stereo not given) | 11.7% |  |
| COc1nccnc1NS(=O)(=O)c1ccc(N)cc1 | 1.63% |  |
| Cc1cc2c(cc1S(N)(=O)=O)S(=O)(=O)CCC2 | 12.2% |  |
| COc1ccccc1N1CCN(CC(O)COc2cc(OC)c(OC)c(OC)c2)CC1 (stereo not given) | 13.2% |  |
| O=C(O)CCCC[C@@H]1SC[C@@H]2NC(=O)N[C@@H]21 | -0.523% |  |
| CC1(C)S[C@@H]2[C@H](NC(=O)[C@H](N)c3ccccc3)C(=O)N2[C@H]1C(=O)O | 9.26% |  |
| OCCCNc1cc(-c2ccnc(Nc3cccc(Cl)c3)n2)ccn1 |  | 0.447 µM (active) |
| Cc1ccc(S(=O)(=O)NC(=O)NN2CC3CCCC3C2)cc1 (stereo not given) | 5.83% and 9.36% |  |
| NC1CCN(c2cccc(Cl)n2)CC1 | 2.41% |  |
| O=C(Nc1cccc(Cl)c1)Nc1ncc(CCNc2ncnc3ccsc23)s1 |  | 28.2 µM (active) |
| Cc1ccccc1-n1c(Cn2nc(-c3cccc(O)c3)c3c(N)ncnc32)nc2cccc(C)c2c1=O | -11.8% |  |
| COc1cc(C(=O)NC2CCCNC2)cc(OC)c1OC (stereo not given) | 8.49% |  |
| CC[C@H]1OC(=O)[C@H](C)C(=O)[C@H](C)[C@@H](O[C@H]2O[C@H](C)C[C@H](N(C)C)[C@H]2O)[C@](C)(OC)C[C@@H](C)C(=O)[C@H](C)[C@H]2N(CCCCn3cnc(-c4cccnc4)c3)C(=O)O[C@]12C | -18.8% |  |

| Structure (SMILES) | activity (max response) | Potency |
| --- | --- | --- |
| Cc1nc2c([nH]1)c(=O)n(C)c(=O)n2Cc1ccco1 | -2.81% |  |
| C[C@@H](c1ncncc1F)C(O)(Cn1cncn1)c1ccc(F)cc1F (stereo not given in full) | 2.11% |  |
| CCOC(CN1CCN(CC(C)C(=O)c2ccccc2)CC1)c1ccccc1 (stereo not given) | -8.86% |  |
| CC(C)Cc1ccc(C(C)C(=O)O)cc1 (stereo not given) | 8.32% and 2.38% |  |
| COc1ccc2cc3[n+](cc2c1OC)CCc1cc2c(cc1-3)OCO2 |  | 10.3 µM (active) and 8.91 µM (active) |
| CCOC(=O)C1=C(O)C(=O)N(Cc2ccccc2)C1 | 4.18% |  |
| COC(=O)[C@@H](N)Cc1ccc(O)c(O)c1 | -15% |  |
| CCCCCC(N)=O | 5.46% |  |
| COc1cccc(Nc2c(C(N)=O)cnc3c(C)cc(S(=O)(=O)c4cccc(C(=O)N(C)C)c4)cc23)c1 | 11.8% |  |
| Nc1c2c(nc3ccccc13)CCCC2O (stereo not given) | 13% |  |
| CCN1CCCC1=O | 9.62% |  |
| COc1cc2c(cc1OC)CN(C(=O)[C@H](C)N[C@@H](CCc1ccccc1)C(=O)O)[C@H](C(=O)O)C2 | 4.46% |  |
| O=c1cc(-c2ccc(O)cc2)oc2cc(O)cc(O)c12 | -18.3% |  |
| CC1=C(CC(=O)O)c2cc(F)ccc2/C1=C\c1ccc(S(C)=O)cc1 (stereo not given) | 1.22% |  |
| CC(C)OC(=O)c1cc(C(=O)OC(C)C)cc([N+](=O)[O-])c1 | 4.98% |  |
| CO[C@H]1/C=C/O[C@@]2(C)Oc3c(C)c(O)c4c(O)c(c(/C=N/N5CCN(C)CC5)c(O)c4c3C2=O)NC(=O)/C(C)=C\C=C\[C@H](C)[C@H](O)[C@@H](C)[C@@H](O)[C@@H](C)[C@H](OC(C)=O)[C@@H]1C | -27.5% |  |
| Cc1ccc(Cl)c(OCC(O)CNC(C)(C)C)c1 (stereo not given) | 1.06% |  |
| CCCCCCCCCCCCCC(=O)OC(C)C | 6.54% |  |
| FC(F)(F)C(Cl)Br (stereo not given) | -8.02% |  |
| CCOc1ccc2ccccc2c1C(=O)N[C@@H]1C(=O)N2[C@@H]1SC(C)(C)[C@@H]2C(=O)O | 2.64% |  |
